Bioassay records as filed in PubChem BioAssay.
Sampled rows, rich in hits. Any-hit rate of the full collection: about 7.4%.
M1 antag: blocks the rat M1 muscarinic receptor response to acetylcholine | P08482 | CHO-M1 cells, Fluo-4 calcium, ACh EC80 antagonist mode; hits give low values | B-score at 10 µM | 3.4% of 64,000 active;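 active = calcium fluorescence response, raw or row-and-column corrected B-score, differing from the plate sample mean either way at a set confidence level, mostly lower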
FXIIa inh mix: blocks human factor XIIa in pooled compound mixtures; P00748; purified FXIIa, fluorogenic substrate; inhibition, % at 5 µM; 0.2% of 62,000 active; AID 684;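 note: 0% = enzyme without compound and 100% = no enzyme blank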
D1 allo mod: allosterically modulates the human D1 dopamine receptor; 5.9% of 58,000 active; HEK293 D1, CRE-luciferase, dopamine EC30 potentiation; actives deviate in either direction; B-score at 10 µM; AID 641;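 active = luminescence count or its row- and column-corrected plate score outside the 99.7% band of the plate's sample wells, on either side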
DAT uptake mod: changed human dopamine transporter uptake under cocaine IC80; Q01959; LLC-PK1 hDAT cells, [14C]-dopamine uptake with cocaine IC80; actives deviate in either direction; B-score at 10 µM; 1.3% of 110,000 active; AID 449768;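 active = Z score or B-score, a plate-position-corrected score, falls beyond the plate's 99.7% confidence bounds, in either direction; inactive = both scores lie inside the 99.7% bounds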;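 note: scored against the spread of the other compound wells on the same plate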
FXIa mix inh: factor XIa (human) inhibition, mixture screen | P03951 | purified FXIa, fluorogenic substrate, pooled mixtures | inhibition, % at 5 µM | 0.19% of 62,000 active;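 note: each value is inhibition by a whole ten-compound pool holding the compound; 0% = enzyme with no mixture and 100% = wells lacking enzyme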
Target sequence (P03951 19-387 limits assumed): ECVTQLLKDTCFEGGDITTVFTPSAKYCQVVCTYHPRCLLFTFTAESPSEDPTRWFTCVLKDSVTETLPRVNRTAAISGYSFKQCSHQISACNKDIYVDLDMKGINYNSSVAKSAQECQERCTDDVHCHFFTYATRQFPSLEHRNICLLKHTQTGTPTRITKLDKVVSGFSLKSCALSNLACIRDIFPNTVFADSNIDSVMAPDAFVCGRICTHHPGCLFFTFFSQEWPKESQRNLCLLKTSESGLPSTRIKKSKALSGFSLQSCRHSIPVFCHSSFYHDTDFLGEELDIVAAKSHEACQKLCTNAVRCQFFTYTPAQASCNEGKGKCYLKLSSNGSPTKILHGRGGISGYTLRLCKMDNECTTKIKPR
Target sequence (P03951 388-625 limits assumed): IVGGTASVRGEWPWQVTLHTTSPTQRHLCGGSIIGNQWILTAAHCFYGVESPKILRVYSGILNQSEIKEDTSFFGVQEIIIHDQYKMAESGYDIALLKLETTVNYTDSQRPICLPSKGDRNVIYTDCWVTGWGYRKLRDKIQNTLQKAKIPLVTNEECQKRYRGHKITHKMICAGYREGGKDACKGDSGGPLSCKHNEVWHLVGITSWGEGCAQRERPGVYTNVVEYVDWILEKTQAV
M1 ag: activates the M1 muscarinic receptor. CHO-M1 cells, Fluo-4 calcium fluorescence, agonist mode; hits give high values. B-score at 10 µM. 3% of 64,000 active. AID 626;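 active = fluorescence rise, raw or as B-score row- and column-corrected plate score, outside the 99.7% band of its plate's samples, either direction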
D1 mod confirm: confirmation of human D1 dopamine receptor allosteric modulators; shares compounds with D1 allo mod; HEK293 D1 CRE-luciferase, dopamine EC30 potentiation; hits give high values; luminescence at 10 µM; 88% of 2,200 active;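 active = luminescence in either of two replicates above the same-plate mean plus 3 SD of the low-dose dopamine control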
D1 no dopamine: D1 (human) signaling in absence of dopamine | 0.8% of 1,900 active | AID 646 | luminescence at 10 µM | shares compounds with D1 allo mod | HEK293 D1 CRE-luciferase, luminescence, no dopamine; hits give high values; in the data active = luminescence above about 3900
Isoprot counter: counter-screen for D1 modulators: isoproterenol response in HEK293 cells. shares compounds with D1 allo mod. HEK293 D1 CRE-luciferase, isoproterenol EC30 counter-screen. calls only at 10 µM. 63% of 2,200 active. AID 647;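 active = luminescence in either replicate above plate mean of wells with a partly effective reference agonist dose plus 3 SD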;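 note: isoproterenol raises cAMP through native beta-adrenoceptor Gs so signal bypasses D1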
Active calls of the source: *. Cut-off read from the data, not from the text of the source, unless noted: active = inhibition above about 20% (passing the limit was not always enough); inactive = the rest.

`Cc1noc(NS(=O)(=O)c2ccc(N3Cc4ccccc4C3=O)cc2)c1C` gave M1 antag -0.36, FXIIa inh mix -14, D1 allo mod 6.6*, DAT uptake mod 0.37, FXIa mix inh 11, M1 ag -0.43, D1 mod confirm 15188*, D1 no dopamine 1676 and Isoprot counter active.
`Cc1cc(C)n(-c2nc3ccccc3nc2N2CCN(C(=O)c3ccc(Cl)cc3)CC2)n1` gave M1 antag -0.014, FXIIa inh mix 13, D1 allo mod 0.59, DAT uptake mod 0.99, FXIa mix inh 4 and M1 ag 0.85.
CCOC(=O)N1CCN(C(=O)CCC(=O)N2CCOc3ccc(C)cc32)CC1 was read as M1 antag 1.1, FXIIa inh mix -16, D1 allo mod 1.5, DAT uptake mod 0.89, FXIa mix inh 3 and M1 ag -0.85.
For CCOC(=O)c1[nH]c2ccc(OC)cc2c1NC(=O)CN1CCSCC1 the results were M1 antag 0.37, FXIIa inh mix 10, D1 allo mod 2.3*, DAT uptake mod 0.34, FXIa mix inh -3, M1 ag -0.038, D1 mod confirm 6220*, D1 no dopamine 1352 and Isoprot counter active.
For CC(C)OC(=O)CSc1nnc(-c2ccccn2)n1-c1ccccc1 the results were M1 antag 0.53, FXIIa inh mix -18, D1 allo mod 0.28, DAT uptake mod -0.74, FXIa mix inh 8 and M1 ag 0.51.
For COc1cccc2cc(C(=O)N3CCC(C)CC3)c(=O)oc12 the results were M1 antag 0.096, FXIIa inh mix 7, D1 allo mod 0.87, DAT uptake mod -0.74, FXIa mix inh 7 and M1 ag -0.95.
For CCOc1cccc(-c2nnc3n2N=C(c2cc(OC)ccc2OC)CS3)c1 the results were M1 antag -0.095, FXIIa inh mix 4, D1 allo mod 17*, DAT uptake mod 0.69, FXIa mix inh 7, M1 ag 0.036, D1 mod confirm 13520* and Isoprot counter active.
COc1ccc(N2CCN(c3ccc(NC(=O)c4ccc5c(c4)OCO5)cc3C#N)CC2)cc1 was read as M1 antag 0.85, FXIIa inh mix 10, D1 allo mod 6.4*, DAT uptake mod 0.34, FXIa mix inh -2, M1 ag -0.84, D1 mod confirm 5936 and Isoprot counter inactive.
Cc1ccc(-n2ncc3c(N4CCCC4)ncnc32)c(C)c1 was read as M1 antag -0.18, DAT uptake mod -0.2 and M1 ag 0.18.
CCOC(=O)c1cnc(-n2nc(C)cc2C)nc1Nc1ccc(N(C)C)cc1 was read as M1 antag -1.2, FXIIa inh mix -1, D1 allo mod 12*, DAT uptake mod -0.13, FXIa mix inh 0, M1 ag 1.4, D1 mod confirm 12468*, D1 no dopamine 1584 and Isoprot counter active.
`COc1cc2c(cc1OC)-c1cc(NC3CCCCCC3)nc(=O)n1CC2` gave M1 antag 1.2, FXIIa inh mix 8, D1 allo mod 4*, DAT uptake mod 0.62, FXIa mix inh 0, M1 ag 0.31, D1 mod confirm 20748*, D1 no dopamine 2368 and Isoprot counter active.
For COc1ccc(C)cc1NC(=O)CSc1nnc(-c2ccc(OC)c(OC)c2)n1N the results were M1 antag -0.027, FXIIa inh mix 8, D1 allo mod 22*, DAT uptake mod 1.4, FXIa mix inh 3, M1 ag 0.31, D1 mod confirm 18440*, D1 no dopamine 1560 and Isoprot counter active.
`CN(Cc1ccccc1)c1nc2c(c(=O)[nH]c(=O)n2C)n1Cc1ccccc1Cl` gave M1 antag 0.69, FXIIa inh mix 0, D1 allo mod 17*, DAT uptake mod -0.53, FXIa mix inh 8, M1 ag 0.042, D1 mod confirm 21184*, D1 no dopamine 1740 and Isoprot counter active.
For CCN(CC#CCC(O)(c1ccccc1)C1CCCC1)C(C)C (configuration not stated) the results were DAT uptake mod -0.95.
